Source: PubChem BioAssay (NCI)
The panel holds about 83,000 compounds, 20% with a hit somewhere; the sample as a whole holds those more often.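 A percent growth of 40 corresponds to 60% growth inhibition; 0 means no net growth; -100 means all cells died. Active threshold: below 10.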 Active and inactive are the calls of the source.

Experiments:
Assay in all cases: NCI-60 one-dose screen, 48 h (100 = growth as untreated, 0 = no growth, -100 = all killed)
Conditions in all cases: 10 µM unless noted
SK-MEL-2 melanoma = test system: SK-MEL-2 melanoma
EKVX NSCLC = test system: EKVX NSCLC
SN12C renal = test system: SN12C renal
UO-31 renal = test system: UO-31 renal
TK-10 renal = test system: TK-10 renal
ACHN renal = test system: ACHN renal
CAKI-1 renal = test system: CAKI-1 renal
A498 renal = test system: A498 renal
CCRF-CEM leukemia = test system: CCRF-CEM leukemia
MOLT-4 leukemia = test system: MOLT-4 leukemia
SR leukemia = test system: SR leukemia
RPMI-8226 leukemia = test system: RPMI-8226 leukemia
OVCAR-8 ovarian = test system: OVCAR-8 ovarian
OVCAR-5 ovarian = test system: OVCAR-5 ovarian
OVCAR-4 ovarian = test system: OVCAR-4 ovarian
SK-OV-3 ovarian = test system: SK-OV-3 ovarian
IGROV1 ovarian = test system: IGROV1 ovarian
OVCAR-3 ovarian = test system: OVCAR-3 ovarian
HS 578T breast = test system: HS 578T breast
NCI/ADR-RES ovarian = test system: NCI/ADR-RES ovarian

Measured: growth

COc1ccc(Cn2cc(C(=O)N=Nc3c(O)[nH]c4c(Cl)cccc34)nn2)cc1
inactive: SK-MEL-2 melanoma 93.2% | EKVX NSCLC 102% | SN12C renal 95.8% | UO-31 renal 93.5% | TK-10 renal 106% | ACHN renal 111% | CAKI-1 renal 94.4% | A498 renal 93.8% | CCRF-CEM leukemia 106% | MOLT-4 leukemia 84.8% | SR leukemia 80.3% | RPMI-8226 leukemia 106% | OVCAR-8 ovarian 97.4% | OVCAR-5 ovarian 123% | OVCAR-4 ovarian 104% | SK-OV-3 ovarian 113% | IGROV1 ovarian 103% | OVCAR-3 ovarian 113% | HS 578T breast 97.5% | NCI/ADR-RES ovarian 105%

CC1(C)C2CC=C(/C=N/NC(=O)C3CCC(=O)N3)C1C2 (stereo not given)
inactive: SK-MEL-2 melanoma 102% | EKVX NSCLC 105% | SN12C renal 104% | UO-31 renal 94.6% | TK-10 renal 97.2% | ACHN renal 102% | CAKI-1 renal 97.4% | A498 renal 102% | CCRF-CEM leukemia 104% | MOLT-4 leukemia 103% | SR leukemia 116% | RPMI-8226 leukemia 103% | OVCAR-8 ovarian 105% | OVCAR-5 ovarian 107% | OVCAR-4 ovarian 101% | SK-OV-3 ovarian 106% | IGROV1 ovarian 109% | OVCAR-3 ovarian 112% | HS 578T breast 104% | NCI/ADR-RES ovarian 105%

COc1ccc(C2C3=C(COC3=O)N(CCO)c3cc4c(cc32)OCCO4)cc1OC (stereo not given)
active: A498 renal -5.71% | OVCAR-3 ovarian -37% | HS 578T breast -11.4%
inactive: SK-MEL-2 melanoma 55.3% | EKVX NSCLC 56.5% | SN12C renal 42% | UO-31 renal 66.2% | TK-10 renal 65.1% | ACHN renal 42.2% | CAKI-1 renal 49.5% | CCRF-CEM leukemia 21.1% | MOLT-4 leukemia 55.3% | SR leukemia 16.8% | RPMI-8226 leukemia 28.5% | OVCAR-8 ovarian 53.3% | OVCAR-5 ovarian 67.1% | OVCAR-4 ovarian 41.3% | SK-OV-3 ovarian 29.2% | IGROV1 ovarian 37.1% | NCI/ADR-RES ovarian 65.4%

CCCNc1nc2ccccc2c2c(=O)c3cccc(Cl)c3sc12
inactive: SK-MEL-2 melanoma 102% | EKVX NSCLC 85.1% | SN12C renal 105% | UO-31 renal 66.9% | TK-10 renal 129% | ACHN renal 92.7% | CAKI-1 renal 71.7% | A498 renal 124% | CCRF-CEM leukemia 92.2% | MOLT-4 leukemia 93.9% | SR leukemia 82.7% | RPMI-8226 leukemia 103% | OVCAR-8 ovarian 95.4% | OVCAR-5 ovarian 96.5% | OVCAR-4 ovarian 81.9% | SK-OV-3 ovarian 88.4% | IGROV1 ovarian 70.1% | OVCAR-3 ovarian 111% | HS 578T breast 114% | NCI/ADR-RES ovarian 101%

O=C1CCC(C(=O)NN(c2ccccc2)c2ccccc2)N1 (stereo not given)
inactive: SK-MEL-2 melanoma 105% | EKVX NSCLC 102% | SN12C renal 97.8% | UO-31 renal 85.5% | TK-10 renal 82.8% | ACHN renal 103% | CAKI-1 renal 78% | A498 renal 103% | CCRF-CEM leukemia 22% | MOLT-4 leukemia 50% | SR leukemia 19.7% | RPMI-8226 leukemia 17.8% | OVCAR-8 ovarian 103% | OVCAR-5 ovarian 99.2% | OVCAR-4 ovarian 103% | SK-OV-3 ovarian 96.6% | IGROV1 ovarian 105% | OVCAR-3 ovarian 95.4% | HS 578T breast 95.8% | NCI/ADR-RES ovarian 111%

O=C(OC[C@@H]1CO1)c1cccc2c(=O)c3ccccc3[nH]c12
active: SK-MEL-2 melanoma -70.8% | EKVX NSCLC -16.8% | SN12C renal -46.9% | UO-31 renal -20.7% | TK-10 renal -6.41% | ACHN renal -41.2% | CAKI-1 renal -13.2% | A498 renal -44.4% | CCRF-CEM leukemia 2.83% | MOLT-4 leukemia 1.32% | SR leukemia 9.87% | RPMI-8226 leukemia -11.7% | OVCAR-8 ovarian -56% | OVCAR-5 ovarian -21.4% | OVCAR-4 ovarian -27% | SK-OV-3 ovarian -38.5% | IGROV1 ovarian -13.7% | OVCAR-3 ovarian -25.7% | HS 578T breast -21.5% | NCI/ADR-RES ovarian -16.3%

CCCCn1sc(=O)n(Cc2ccc(CNC(=O)OCc3ccc4c(Br)cc(Br)c(O)c4n3)cc2)c1=O
inactive: SK-MEL-2 melanoma 45.6% | EKVX NSCLC 103% | SN12C renal 29.5% | UO-31 renal 42.7% | TK-10 renal 74.8% | ACHN renal 33.6% | CAKI-1 renal 22.4% | CCRF-CEM leukemia 18.1% | MOLT-4 leukemia 14.6% | RPMI-8226 leukemia 18.7% | OVCAR-8 ovarian 13.7% | OVCAR-5 ovarian 52% | OVCAR-4 ovarian 51.7% | SK-OV-3 ovarian 34.6% | IGROV1 ovarian 15.7% | HS 578T breast 18.6%
active: A498 renal -7.85% | SR leukemia 5.73% | OVCAR-3 ovarian -0.408% | NCI/ADR-RES ovarian 9.82%

CCN(CC)c1ccc(/C=N\NC(=O)c2cccc(Nc3ccnc(C(F)(F)F)c3)c2)c(O)c1
inactive: SK-MEL-2 melanoma 87.5% | EKVX NSCLC 26.6% | SN12C renal 18.2% | TK-10 renal 42.8% | ACHN renal 12.1% | CAKI-1 renal 55.6% | A498 renal 53% | CCRF-CEM leukemia 15.7% | MOLT-4 leukemia 77.5% | SR leukemia 131% | OVCAR-8 ovarian 37.3% | OVCAR-5 ovarian 48.6% | OVCAR-4 ovarian 18.8% | SK-OV-3 ovarian 19.5% | IGROV1 ovarian 79.9% | OVCAR-3 ovarian 30.9% | HS 578T breast 57.8% | NCI/ADR-RES ovarian 29.4%
active: UO-31 renal 7.3% | RPMI-8226 leukemia 6.52%

O=C(c1ccc(F)c(Cl)c1)N1c2ccccc2Sc2ccccc21
inactive: SK-MEL-2 melanoma 65.2% | EKVX NSCLC 74.1% | SN12C renal 99.2% | UO-31 renal 72.9% | TK-10 renal 85.2% | ACHN renal 104% | CAKI-1 renal 53.4% | A498 renal 61.7% | CCRF-CEM leukemia 58.4% | MOLT-4 leukemia 44.1% | SR leukemia 34% | RPMI-8226 leukemia 52.6% | OVCAR-8 ovarian 89.9% | OVCAR-5 ovarian 87.3% | OVCAR-4 ovarian 80.1% | SK-OV-3 ovarian 89.2% | IGROV1 ovarian 71.2% | OVCAR-3 ovarian 63.2% | HS 578T breast 79.3% | NCI/ADR-RES ovarian 39.8%

CC1(C)OC(=O)C(=Cc2cccc(Br)c2)C(=O)O1
inactive: SK-MEL-2 melanoma 103% | EKVX NSCLC 100% | SN12C renal 101% | UO-31 renal 92.9% | TK-10 renal 101% | ACHN renal 117% | CAKI-1 renal 100% | A498 renal 94.2% | CCRF-CEM leukemia 93.2% | MOLT-4 leukemia 89.9% | SR leukemia 99.7% | RPMI-8226 leukemia 97.4% | OVCAR-8 ovarian 98.4% | OVCAR-5 ovarian 117% | OVCAR-4 ovarian 114% | SK-OV-3 ovarian 109% | IGROV1 ovarian 102% | OVCAR-3 ovarian 107% | HS 578T breast 90.8% | NCI/ADR-RES ovarian 107%

COc1ccc2nc(Cl)c(/C=C/C(=O)c3ccc(NC(=O)CSc4nnc(-c5ccc(Cl)c(Cl)c5)n4-c4ccccc4)cc3)cc2c1
inactive: SK-MEL-2 melanoma 87.6% | EKVX NSCLC 93.2% | SN12C renal 88.2% | UO-31 renal 79.3% | TK-10 renal 100% | ACHN renal 103% | CAKI-1 renal 77.6% | A498 renal 87% | CCRF-CEM leukemia 90.8% | MOLT-4 leukemia 86.4% | SR leukemia 98.6% | RPMI-8226 leukemia 62% | OVCAR-8 ovarian 92.1% | OVCAR-5 ovarian 102% | OVCAR-4 ovarian 103% | SK-OV-3 ovarian 91.4% | IGROV1 ovarian 76.3% | OVCAR-3 ovarian 105% | HS 578T breast 89.3% | NCI/ADR-RES ovarian 102%

O=C(O)C1CN(c2cccc(Cl)c2)N(c2cccc(Cl)c2)C1=O (stereo not given)
inactive: SK-MEL-2 melanoma 94.7% | EKVX NSCLC 96.9% | SN12C renal 89% | UO-31 renal 72.2% | TK-10 renal 105% | ACHN renal 95.6% | CAKI-1 renal 92.8% | A498 renal 110% | CCRF-CEM leukemia 107% | MOLT-4 leukemia 88.8% | SR leukemia 85% | RPMI-8226 leukemia 107% | OVCAR-8 ovarian 93.2% | OVCAR-5 ovarian 75.3% | OVCAR-4 ovarian 96% | SK-OV-3 ovarian 88.9% | IGROV1 ovarian 89.8% | OVCAR-3 ovarian 87.1% | HS 578T breast 91% | NCI/ADR-RES ovarian 93.9%

Cc1[nH]c(/C=C/C(=O)c2ccc(C(F)(F)F)c(F)c2)c(C)c1C(=O)NCC(C)C
inactive: SK-MEL-2 melanoma 110% | EKVX NSCLC 96.1% | SN12C renal 97.9% | UO-31 renal 92% | TK-10 renal 109% | ACHN renal 101% | CAKI-1 renal 94.8% | A498 renal 69% | CCRF-CEM leukemia 101% | MOLT-4 leukemia 101% | SR leukemia 85.6% | RPMI-8226 leukemia 95.8% | OVCAR-8 ovarian 89.4% | OVCAR-5 ovarian 101% | OVCAR-4 ovarian 101% | SK-OV-3 ovarian 105% | IGROV1 ovarian 107% | OVCAR-3 ovarian 112% | HS 578T breast 97.9% | NCI/ADR-RES ovarian 98.9%

O=C(CCCCNC(=O)c1cc(=O)c(O)co1)Nc1ccccc1
inactive: SK-MEL-2 melanoma 98.8% | EKVX NSCLC 95.6% | SN12C renal 88.4% | UO-31 renal 76.4% | TK-10 renal 98.3% | ACHN renal 31.5% | CAKI-1 renal 94.3% | A498 renal 98.2% | MOLT-4 leukemia 20.3% | SR leukemia 14.3% | RPMI-8226 leukemia 50.4% | OVCAR-8 ovarian 93.6% | OVCAR-5 ovarian 119% | OVCAR-4 ovarian 79.3% | SK-OV-3 ovarian 119% | IGROV1 ovarian 99% | OVCAR-3 ovarian 47.4% | HS 578T breast 92.9% | NCI/ADR-RES ovarian 87%
active: CCRF-CEM leukemia 6.26%

COc1cc(N2C(=O)[C@H](c3ccccc3)C2c2ccc(SC)cc2)cc(OC)c1OC (stereo not given in full)
active: A498 renal -4.14% | CCRF-CEM leukemia 5.22% | MOLT-4 leukemia 2.92% | SR leukemia -5.24% | RPMI-8226 leukemia -9.2% | OVCAR-8 ovarian 4.09% | SK-OV-3 ovarian 8.14% | OVCAR-3 ovarian 8.73% | NCI/ADR-RES ovarian 9.89%
inactive: SK-MEL-2 melanoma 31.1% | EKVX NSCLC 33.7% | SN12C renal 24.3% | UO-31 renal 32.5% | TK-10 renal 50.9% | ACHN renal 30.2% | CAKI-1 renal 21.3% | OVCAR-5 ovarian 56.8% | OVCAR-4 ovarian 48.6% | IGROV1 ovarian 13.7% | HS 578T breast 20.6%
